The test concerns thyroid hormone receptor (endogenous TRα and TRβ). Further details: species or system GH3-TRE-Luc (rat pituitary); GH3-TRE-Luc luciferase reporter, antagonist mode against 1 nM T3, loss of signal, qHTS. Conditions: read-out: Average AC50 (uM) GH3-TRE-Antag, antagonist mode, 1 nM T3, no GH3 cytotoxicity hit.
As for `CC(C)c1cccc(C(C)C)c1O` [Propofol], the half-maximal activity concentration (AC50) (commonly the concentration giving half of the maximal activity seen) was more than 50 µM.
The figure for `CN1[C@@H](CC(=O)c2ccccc2)CCC[C@H]1C[C@H](O)c1ccccc1` [Lobeline] is 29.3 µM; for `CCN(CC)C(=O)N[C@H]1C[C@@H]2c3cccc4[nH]cc(c34)C[C@H]2N(C)C1` [Terguride] it is 22.1 µM.

The record behind these values is article PMC6792352, “Limited Chemical Structural Diversity Found to Modulate Thyroid Hormone Receptor in the Tox21 Chemical Library” (Environmental Health Perspectives, 2019).
